In the supplement of paper PMC11732987, “Enantioselective OTUD7B fragment discovery through chemoproteomics screening and high-throughput optimisation” (Communications Chemistry, 2025):
Unmarked numbers belong to inactive results.

What follows are compounds tested against T1, VCPIP1 (UniProt Q96JH7) (assay: log2 ratio of Biotin-Ahx-Ub-VS probe labelling (fragment/DMSO); higher = less target engagement (more negative = stronger competition), active = hit call of the paper (q ≤ 0.05, log2 ratio ≤ -1)). Conditions: compound concentration: 200 uM; treatment time: 3 h.
T1 sequence (whole entry): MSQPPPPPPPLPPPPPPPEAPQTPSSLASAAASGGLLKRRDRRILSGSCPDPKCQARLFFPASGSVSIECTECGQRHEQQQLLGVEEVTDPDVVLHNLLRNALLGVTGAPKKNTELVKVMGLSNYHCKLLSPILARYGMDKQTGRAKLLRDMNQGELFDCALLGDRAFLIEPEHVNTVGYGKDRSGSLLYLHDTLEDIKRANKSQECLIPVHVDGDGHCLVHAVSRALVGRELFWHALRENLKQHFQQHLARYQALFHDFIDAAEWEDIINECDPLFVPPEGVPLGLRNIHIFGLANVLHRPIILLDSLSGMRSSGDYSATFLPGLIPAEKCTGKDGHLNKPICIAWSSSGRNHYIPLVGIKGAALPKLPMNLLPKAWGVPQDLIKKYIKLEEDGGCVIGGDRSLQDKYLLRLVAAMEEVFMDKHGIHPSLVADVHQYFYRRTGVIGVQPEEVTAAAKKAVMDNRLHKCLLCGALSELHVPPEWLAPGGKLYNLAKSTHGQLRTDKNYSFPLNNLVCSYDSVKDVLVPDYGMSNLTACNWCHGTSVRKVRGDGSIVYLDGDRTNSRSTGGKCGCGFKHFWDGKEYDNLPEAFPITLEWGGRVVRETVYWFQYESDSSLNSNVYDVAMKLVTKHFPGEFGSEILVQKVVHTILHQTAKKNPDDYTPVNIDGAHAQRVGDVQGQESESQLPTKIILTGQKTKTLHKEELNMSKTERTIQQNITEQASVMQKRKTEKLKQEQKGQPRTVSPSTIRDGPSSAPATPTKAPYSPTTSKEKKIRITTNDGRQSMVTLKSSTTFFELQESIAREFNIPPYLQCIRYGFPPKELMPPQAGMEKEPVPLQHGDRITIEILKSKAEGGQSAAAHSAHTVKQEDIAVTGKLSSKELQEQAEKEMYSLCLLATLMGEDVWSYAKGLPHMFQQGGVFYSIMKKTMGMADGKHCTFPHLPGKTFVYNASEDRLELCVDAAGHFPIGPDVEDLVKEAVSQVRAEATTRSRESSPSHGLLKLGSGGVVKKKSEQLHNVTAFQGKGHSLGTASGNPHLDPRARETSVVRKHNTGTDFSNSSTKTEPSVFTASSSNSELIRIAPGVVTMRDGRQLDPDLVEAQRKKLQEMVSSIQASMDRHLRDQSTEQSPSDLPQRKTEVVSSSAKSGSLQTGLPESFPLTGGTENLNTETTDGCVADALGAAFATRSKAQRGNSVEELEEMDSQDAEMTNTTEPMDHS
Experimental: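 Competitive ABPP in HEK293T cell lysate. Lysates were treated with each chloroacetamide fragment at 200 µM for 3 h, then with Biotin-Ahx-Ub-VS (0.5 µM, 1 h), NeutrAvidin-enriched and analysed by diaPASEF LC-MS/MS. Protein LFQ was median-normalised; average log2 ratio is fragment/DMSO from an unpaired t-test (n=3 treated, n=44 DMSO). Hits: q ≤ 0.05, log2 ratio ≤ -1, unique peptides ≥ 2.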
`O=C(CCl)Nc1ccc(Cl)c(F)c1` was tested, and the “log2 ratio of Biotin-Ahx-Ub-VS probe labelling” value (“log2 ratio” for short) was -1.86 (active). `Cc1cc(C(=O)NC2CCN(C(=O)CCl)CC2)no1` was tested, and the “log2 ratio” value was -0.548. In the case of `CN1C(=O)c2ccc(NC(=O)CCl)cc2C1=O`, the “log2 ratio” value was -2.49 (active). With `Cc1ccn2cc(CNC(=O)CCl)nc2c1.Cl` the “log2 ratio” value was -0.598. For `O=C(CCl)Nc1cc2c(cc1Cl)OCCCO2`, the “log2 ratio” value was -2.71 (active). `COc1ccc(Cl)cc1NC(=O)CCl` was tested, and the “log2 ratio” value was -1.52 (active). `CN(CCc1ncc(Br)cn1)C(=O)CCl.Cl` was tested, and the “log2 ratio” value was -2.5 (active). In the case of `CC1CCc2onc(CNC(=O)CCl)c2C1` (stereo not given), the “log2 ratio” value was -1.39 (active). For `O=C(CCl)N1CCN(c2nc3ccccc3o2)CC1`, the “log2 ratio” value was -0.288. `Cc1ccc(CN(C)C(=O)CCl)o1` was tested, and the “log2 ratio” value was -0.13. For `Cc1ccc(CC(CO)CNC(=O)CCl)cc1` (stereo not given), the “log2 ratio” value was -2.23 (active). `C/C(=C\CNC(=O)CCl)c1cnn(C)c1.Cl` was tested, and the “log2 ratio” value was -1.53 (active). In the case of `Cc1nc(CC2CCN(C(=O)CCl)CC2)no1`, the “log2 ratio” value was -0.733. `CC1CN(c2ccc(NC(=O)CCl)cc2)CC(C)O1` (stereo not given) was tested, and the “log2 ratio” value was -0.624. For `Cl.O=C(CCl)NCCc1ncc(F)cc1F`, the “log2 ratio” value was -1.69 (active). In the case of `CC(NC(=O)CCl)c1ccc2[nH]ncc2c1` (stereo not given), the “log2 ratio” value was -2.26 (active). `COc1cccc(CN(C)C(=O)CCl)c1` was tested, and the “log2 ratio” value was -0.854. With `O=C(CN1CCN(C(=O)CCl)CC1)Nc1cccc(F)c1` the “log2 ratio” value was -0.698. With `O=C(CCl)NCc1cccc(N2CCCC2=O)c1` the “log2 ratio” value was -1.04 (active). In the case of `O=C(CCl)N1CCC2(CCC(O)CC2)CC1`, the “log2 ratio” value was -0.183. `O=C(CCl)N1CCC(C(=O)N2CCCC2)CC1` was tested, and the “log2 ratio” value was -0.191. `Cc1cnc2[nH]cc(CCNC(=O)CCl)c2c1` was tested, and the “log2 ratio” value was -1.05 (active). With `NC(=O)C1CCCN(C(=O)CCl)C1` (stereo not given) the “log2 ratio” value was -0.167. For `Cc1cccc(NC(=O)CCl)c1C`, the “log2 ratio” value was -0.666. In the case of `Cc1c(C#N)c(NC(=O)CCl)n(Cc2ccco2)c1C`, the “log2 ratio” value was -2.32 (active). In the case of `Cc1ccc(CNC(=O)CCl)nc1C.Cl`, the “log2 ratio” value was -2.09 (active). `O=C(CCl)NCc1noc(C2CC2)n1` was tested, and the “log2 ratio” value was -0.61. In the case of `CNC(=O)Cn1cc(NC(=O)CCl)cn1`, the “log2 ratio” value was -0.495. For `COc1cc(Cl)c(C)cc1NC(=O)CCl`, the “log2 ratio” value was -1.24 (active). `Cc1ccc(C)c(Oc2ccc(CNC(=O)CCl)cn2)c1.Cl` was tested, and the “log2 ratio” value was -1.8 (active). `CN1c2ccccc2C(NC(=O)CCl)CS1(=O)=O` (stereo not given) was tested, and the “log2 ratio” value was -2.14 (active). With `Cc1cc(Cl)ccc1NC(=O)CCl` the “log2 ratio” value was -0.193. For `N#Cc1ccccc1N1CCN(C(=O)CCl)CC1`, the “log2 ratio” value was -1.53 (active). In the case of `O=C(CCl)N1CCC(c2ccn[nH]2)C1` (stereo not given), the “log2 ratio” value was -0.333. In the case of `Cc1nc(CN2CCN(C(=O)CCl)CC2)cs1`, the “log2 ratio” value was -0.304. `O=C(CCl)NCC(=O)N1CCCC1` was tested, and the “log2 ratio” value was -0.323. With `Cc1noc(N2CCN(C(=O)CCl)CC2)n1.Cl` the “log2 ratio” value was 0.15. For `CC(c1ccccc1)N(C)C(=O)CCl` (stereo not given), the “log2 ratio” value was -0.328. For `CCc1c[nH]c(CNC(=O)CCl)n1.Cl`, the “log2 ratio” value was -0.554. In the case of `Cc1nnc(C(NC(=O)CCl)c2ccccc2)n1C` (stereo not given), the “log2 ratio” value was 0.452.
